Screens (PubChem BioAssay)
Only some compounds are listed: those with a hit (about 2.6% of all), similar ones and a draw of the others.
TCR activator: activates T cell receptor signaling; primary human leukocytes, anti-CD3, IL-2 HTRF, 48 h; Potency, µM (series often up to 9.22 µM), for inactives: at the highest dose activation of IL-2 secretion, actives largely listed as activators; 330,000 tested, under 10 active; also: % of control where 0% means no effect
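Activity was scored as IL-2 release from primary human leukocytes given only a TCR signal (a-CD3 beads) plus compound for 48 hr. Detection used a two-antibody HTRF format read at 665nm.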
A549 tox: kills or reduces viability of A549 cells in Nrf2 counter-screen; A549 ARE-Fluc cells, CellTiter-Fluor viability, 18-24 h; Potency, µM (top dose mostly 46 µM), inactives show at the highest dose activity change, negative = cytotoxicity, actives largely listed as inhibitors; 390,000 tested, 0.16% active; AID 504648; also: potency is read from the fitted curve at half-maximal effect; % is scaled to controls: 0 for no effect and ±100 for the full control effect
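Cytotoxicity counterscreen: CellTiter-Fluor fluorescence was measured in A549 ARE_Fluc cells after 18-24 h of compound exposure in a concentration series. The subsequent BugLite luminescent read reports ARE-luciferase activity.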
Nrf2 block: Nrf2 pathway inhibition; A549 ARE-Fluc reporter, luciferase luminescence, 18-24 h; Potency, µM (highest dose often 46 µM), for inactives: top-dose activity change, negative = inhibition, hits mostly inhibitors; 360,000 tested, 2.1% active; also: potency is read from the fitted curve at half-maximal effect; % is scaled to controls: 0 for no effect and ±100 for the full control effect; nearly all actives have a fitted effect of over 60% in size
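Nrf2 function is reported as luminescence of an ARE-controlled luciferase in A549 cells. Compounds were tested at several concentrations, and a CellTiter-Fluor read on the same wells flagged cytotoxicity.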
A-T KAP1 phos: candidate therapy for ataxia-telangiectasia. F2112 A-T fibroblasts, KAP-1 phosphorylation AlphaLISA; neocarzinostatin DNA damage 30 min before lysis. Potency, µM (highest dose often 57.5 µM), for inactives: top-dose activation, usual class: activators. 320,000 tested, 0.19% active. AID 485349; also: potency is read from the fitted curve at half-maximal effect; % of control where 0% means no effect; nearly all actives have a fitted effect of over 45% in size
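hTERT-immortalized A-T patient fibroblasts (F2112), 500 cells/well in OPTI-MEM, 1% FBS, got compounds for 60 min, then NCS for 30 min at 37C. Lysates were then assayed for phospho-KAP-1 by AlphaLISA (anti-pKAP1 donor, anti-KAP1 acceptor beads), 6 hr at 25C.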
CCT modulator: cytosolic chaperonin activity modulation; purified chaperonin ATPase assay, HTRF ADP detection, 30 min; activity change, % (test concentration not listed), hits read low; 360,000 tested, 0.3% active; AID 651819; in the data active = activity change below about -30%; also: % is scaled to controls: 0 for no effect and ±100 for the full control effect
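ATPase activity: ADP formed was measured by HTRF Transcreener (665/615 nm ratio) after 30 min at 37 deg C with 10 uM ATP. Compounds screened at one 76 uM concentration against 40 or 20 nM TRiC in Tris pH 7.4/KCl/MgCl2/DTT buffer.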
Nrf2 activator: activators of Nrf2 (ARE) signaling; AREc32 ARE-luciferase reporter (MCF7-derived line), luminescence, 24 h; Potency, µM (series often up to 46.1 µM), inactives show at the highest dose activation, most hits filed as activators; 410,000 tested, 0.31% active; AID 624171; also: potency is read from the fitted curve at half-maximal effect; % of control where 0% means no effect; nearly all actives have a fitted effect of over 65% in size
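Steps: seed AREc32_Fluc cells (1000/well, 5% FBS OPTI-MEM); incubate overnight at 37 deg C; add 23 nL compound; incubate 24 hr; add Steady-Glo; hold 30 min RT; read luminescence.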
Active calls of the source: *; u = inconclusive; x = no result shown; [ ] = another dose, or the depositor's remark. Unless noted, calls follow the shape of the dose curve; as a rule, active = well fitted curve in the direction sought with a large enough effect; inconclusive = small, poorly fitted or top-dose-only effect, or another doubt; inactive = no such curve, though single readings can be large; an effect the other way counts as inactive or inconclusive.

SMILES	TCR activator	A549 tox	Nrf2 block	A-T KAP1 phos	CCT modulator	Nrf2 activator
COc1ccc(C(C)=O)cc1CS(=O)(=O)CC(=O)O	2%	0%	7%	3%	-3	0%
CCC1(c2ccc(F)cc2)NC(=O)N(CC(=O)N2CCN(S(=O)(=O)c3ccc(C)cc3C)CC2)C1=O (stereo not given)	0%	-22%	18µM*	x	1	6%
Cc1oc(-c2cccc(Cl)c2)nc1CN1CCCC(C(=O)N2CCN(c3ccc(F)cc3)CC2)C1 (stereo not given)	x	-7%	-21%	x	x	3%
COc1ccc(-c2cc(C)no2)cc1S(=O)(=O)N1CCN(c2ccc(C(C)=O)cc2)CC1	x	-1%	13µM*	x	x	0%
O=C(CNC(=O)c1ccc([N+](=O)[O-])cc1)OC(C(=O)Nc1cc(C(F)(F)F)ccc1Cl)c1ccccc1 (stereo not given)	x	3%	-13%	x	x	x
CCCS(=O)(=O)N1CCCC(C(=O)NCCCOC)C1 (stereo not given)	x	3%	x	x	x	-1%
Cc1cccc(NS(=O)(=O)c2ccc3c(c2)[C@H]2C=CC[C@H]2[C@@H](c2ccc(F)cc2)N3)c1	x	-15%	18µM*	x	x	1%
Cc1cccc(C(=O)NNC(=O)c2c(-c3ccccc3Cl)noc2C)c1O	0%	2%	-3%	3%	-1	-1%
CCCCCCC[N+](CC)(CC)CCCCc1ccc(Cl)cc1	-4%	-7%	16µM*	24%	-2	-1%
N=c1sccn1CC(=O)Nc1cccc2ccccc12	4%	-18%	-11%	x	-122*	0%
COc1ccc(N2CCN(C(=O)C3CCN(S(=O)(=O)c4cccs4)CC3)CC2)cc1	-3%	0%	u	-4%	-1	0%
COc1ccccc1CNS(=O)(=O)c1ccc2c(c1)CC(C)N2C(=O)C1CCC1 (stereo not given)	2%	-14%	18µM*	8%	0	3%
O=C(CNc1ccc(F)cc1)N/N=C/C1CC=CCC1 (stereo not given)	-6%	-12%	-12%	-2%	3	2%
COc1ccc(CN2C(=O)c3cccnc3C2Nc2ccc(OC)c(Cl)c2)cc1 (stereo not given)	-1%	-3%	1%	1%	-71*	0%
O=C(Nc1cccc(S(=O)(=O)Nc2ccccc2F)c1)c1ccco1	0%	-3%	u	-3%	-2	5%
Cc1cccc(C)c1NC(=O)CNC(=O)C(C)NC(C)c1ccccc1Br (stereo not given)	4%	-5%	8%	1%	-1	0%
Cc1cccc(/C=N/n2c(C3CCCCC3)n[nH]c2=S)c1	15%	5%	3%	-4%	-3	0%
Cc1ccc(CNC(=O)c2cnn(-c3ccc(F)cc3F)c2C2CCN(C(=O)OC(C)(C)C)CC2)cc1	x	u	16µM*	x	x	-1%
CCOc1cccc(NCc2cc3c(C(C)(C)C)nn(-c4ccccc4)c3[nH]c2=O)c1	-1%	u	21µM*	0%	-1	23%
COc1cc2c(cc1NC(=O)c1cccc([N+](=O)[O-])c1)oc1ccccc12	8%	18µM*	16µM*	-3%	-14	9%
Cc1ccc(-c2nn(-c3ccccc3)cc2C2CC(c3ccccc3)=NN2C(=O)CCC(=O)O)cc1 (stereo not given)	-2%	-7%	21µM*	-5%	-5	0%
O=C(C1=C[C@@H](c2ccc(C(F)(F)F)cc2)C[C@@H](OCc2ccc(CO)cc2)O1)N1CCN(Cc2ccc3c(c2)OCO3)CC1	1%	-22%	16µM*	-16%	0	0%
CN(Cc1ccn[nH]1)C(=O)C1CCC(=O)N(Cc2cccc(C(F)(F)F)c2)C1 (stereo not given)	4%	1%	-19%	2%	2	0%
COc1ccc(C2CC(c3ccccc3)=NN2c2ccc(Cl)c(C(=O)O)c2)cc1 (stereo not given)	-5%	15%	0%	20%	1	1%
O=C(CCn1c(=O)c2cccn2c2cccnc21)N1CCN(c2ccccc2F)CC1	x	6%	9%	x	x	6%
SMILES	TCR activator	A549 tox	Nrf2 block	A-T KAP1 phos	CCT modulator	Nrf2 activator
Cc1ccc(S(=O)(=O)N2CCN(c3nc(C(N)=O)nc4ccccc34)CC2)cc1	x	2%	5%	x	x	x
O=S(=O)(c1cc(C(F)(F)F)ccc1Cl)N1CCN(c2ncnc3ccccc23)CC1	-1%	-13%	18µM*	-11%	2	0%
Cc1cc(C)n2ncc(C(=O)NC(C)C)c2n1	x	12%	-4%	x	x	x
Fc1ccc(-c2csc3ncnc(N4CCN(Cc5ccccc5)CC4)c23)cc1	2%	-6%	6%	5%	-5	0%
Cc1cccc(Cn2c(=O)n(-c3ccc(Cl)c(Cl)c3)c(=O)c3c(C)c(C)sc32)c1	x	-2%	8%	x	x	0%
COc1cc2c(C(=O)N3CCOCC3)c(CSc3ccccc3)n(C)c2cc1Br	-3%	u	26µM*	0%	0	2%
Cc1c(C(=O)N(Cc2cccc(F)c2)C2CCS(=O)(=O)C2)oc2cc(Br)ccc12 (stereo not given)	x	-20%	13µM*	x	x	1%
NC(=S)NN=C1c2cc(OCCN3CCOCC3)ccc2-c2ccc(OCCN3CCOCC3)cc21	4%	16µM*	16µM*	3%	-2	-2%
COCCn1c(C)cc(C(=O)CSc2n[nH]c(N)n2)c1C	-2%	-5%	10%	-11%	0	0%
O=C(CCC1CCN(C(=O)c2cc(C(F)(F)F)ccc2Cl)CC1)NC1CC1	10%	1%	2%	-1%	2	0%
Cc1nc(NC(=O)CCl)sc1C(=O)N(C)C	13%	-4%	-21%	1%[11.5 µM]	2	13µM*
Cc1cc(/C=C2\NC(=S)N(C)C2=O)ccc1N1CCCC1	-3%	-7%	u	1%	-1	2%
Cc1cc(Br)c(OCc2ccc(C(=O)N/N=C/c3ccc[nH]3)cc2)c(Br)c1	3%	1.3µM*	0.52µM*	5%	1	0%
COc1cc(OC)cc(C(=O)NC(=S)NNC(=O)[C@H]2C[C@@H]2c2ccccc2)c1	6%	-6%	u	1%	-1	0%
Cc1ccc(-n2c(SCc3ccc(C#N)cc3)nnc2-c2ccccn2)cc1	8%	-10%	-12%	0%	-1	-1%
COc1ccc(S(=O)(=O)NCc2ccncc2)cc1NC(=O)c1ccc(Cl)cc1	-7%	-3%	4.6µM*	-9%	0	2%
CCNC(=O)C1CCCN(Cc2ccc(C(=O)OCC)cc2)CC1 (stereo not given)	x	x	x	x	-1	-1%[9.22 µM]
